In PubChem BioAssay AID2401 (Southern Research Specialized Biocontainment Screening …, 2010):
Hit rate of the full screen: of about 2,200 compounds, about 530 (24%) were called active.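 How the source made its calls: active means inhibition above a set limit at one or more concentrations of the dose series; inactive means inhibition under that limit at every dose.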 The list is a sample of the results. Entries with a potency or affinity are not part of this list.

Assay: S. Typhimurium nonspecific reporter signal inhibition – Salmonella Typhimurium, GFP fluorescence, counter-screen for PhoP regulon inhibitor project, dose response (AID 2401);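 further: S. typhimurium with Mg-insensitive nmpC-GFP reporter grown at 10 µM Mg2+; drop in reporter fluorescence reflects general culture growth inhibition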
Conditions: 4 h; series mostly up to 150 µM

| Compound | outcome |
| --- | --- |
| O=C(Cc1c[nH]c2ccccc12)N/N=C/c1ccc(F)cc1 | inactive |
| NC(=O)CCc1c[nH]c2ccccc12 | inactive |
| CCc1nn2cc(C(=O)c3cc(Cl)ccc3O)cnc2c1-c1ccc(F)cc1 | inactive |
| Cc1cc(C(=O)COC(=O)CNC(=O)c2ccco2)c(C)n1Cc1ccco1 | inactive |
| c1ccc(Nc2ccnc(Nc3ccccc3)n2)cc1 | inactive |
| Cc1[nH]c2ccccc2c1C(O)CN1CCN(c2cccc(C(F)(F)F)c2)CC1 (stereo not drawn) | inactive |
| Brc1cccc(CNc2nc3ccccc3n2CCN2CCCCC2)c1 | inactive |
| Cc1cc(C(=O)N/N=C/c2ccc[nH]2)no1 | inactive |
| CC(C)CCNC(=S)Nc1ccc([N+](=O)[O-])cc1 | inactive |
| CC1=CC(C)C2(CO)COC(c3ccccc3O)C1C2C (stereo not drawn) | inactive |
| CCOC(=O)c1sc(-c2ccc(C(F)(F)F)cc2)nc1O | inactive |
| CC(Oc1ccc(Cl)cc1)c1ccnn1S(=O)(=O)c1ccccc1 (stereo not drawn) | inactive |
| CC(=O)Nc1ccc(S(=O)(=O)N2CCC(n3cnc4cc(F)ccc43)CC2)cc1 | inactive |
| CCOC(=O)C1=C(C)N=c2s/c(=C\c3ccncc3)c(=O)n2C1c1ccc2c(c1)OCO2 (stereo not drawn) | inactive |
| COc1ccc(C(=O)COc2nc(C)cc(C)c2C#N)cc1 | inactive |
| COc1ccc2nc(NC(=O)C3CCCN3S(=O)(=O)c3ccc(C)cc3)sc2c1 (stereo not drawn) | inactive |
| Clc1ccc(Nc2ncnc3c2cnn3-c2ccccc2)cc1 | inactive |
| COc1cc(CNc2ccc(CNc3ncn[nH]3)cc2)ccc1OCC(=O)NC(C)(C)C | inactive |
| NC[C@@]12CCCC1C1CCC2C1 (stereo partly drawn) | inactive |
| O=C(Oc1ccc[nH]c1=O)c1cc([N+](=O)[O-])cc([N+](=O)[O-])c1 | inactive |
| CC(O)CNc1cc(N)c([N+](=O)[O-])cc1[N+](=O)[O-] (stereo not drawn) | inactive |
| CC(NC(=O)C1(C)CC1(Br)Br)C(C)(C)C (stereo not drawn) | inactive |
| Cc1cc(C(=O)N/N=C/c2cc(Br)cc(Br)c2OC(=O)c2ccccc2)n[nH]1 | inactive |
| Cc1cc2ncn(C3CC(=O)N(Cc4ccc(N5CCCC5=O)cc4)C3=O)c2cc1C (stereo not drawn) | inactive |
| O=C(CSc1nnc2n(C3CCCCC3)c(=O)c3ccccc3n12)OC1CCCCC1 | inactive |

| Compound | outcome |
| --- | --- |
| Cc1ccc2cc(C(=O)O)c(C)nc2c1 | inactive |
| Cc1ccccc1NC(=O)Nc1cccs1 | inactive |
| Cc1ccc(S(=O)(=O)N2CCCC2C(=O)OCc2ccco2)cc1 (stereo not drawn) | inactive |
| CCCOc1ccc(Cn2cnc3ccccc32)cc1 | inactive |
| Cc1cc(C)nc(NC(=O)Cc2cccs2)n1 | inactive |
| Cc1c(C)n(Cc2ccccc2)c2ncnc(N)c12 | inactive |
| O=C(NCc1cccnc1)c1cc2ccccc2oc1=O | inactive |
| CCn1cc(C(=O)NCc2ccncc2)c(=O)c2cc(F)c(N3CCN(C(=O)c4ccco4)CC3)cc21 | inactive |
| COC(=O)Cc1ccc(NC(=S)N2CCN(c3ccc(F)cc3)CC2)cc1 | inactive |
| Cc1cc(SCC(N)=O)nc(SCC(=O)c2ccccc2)n1 | inactive |
| COC(=O)C1(O)CC(C(C)C)=NN1C(=O)c1ccc(Cl)cc1 (stereo not drawn) | inactive |
| Cc1ccc(C(=O)NC(=S)Nc2cccc3c(C)cc(C)nc23)cc1 | inactive |
| Cc1ccc(Nc2nnc(C3C(=O)N(C)C4(C)CC3c3cc(Br)ccc3O4)s2)cc1 (stereo not drawn) | inactive |
| Cc1cccc(OCCSCc2nc3ccccc3[nH]2)c1 | inactive |
| Cn1c(SCC(=O)N2c3ccccc3CCc3ccccc32)nnc1-c1cc2ccccc2cc1O | inactive |
| O=C(Cn1nc(C(F)(F)F)c2c1CCCCC2)N1CCOCC1 | inactive |
| CCOC(=O)C1=CSC2=NS(=O)(=O)CCN12 | inactive |
| [O-]/[N+](=C\c1ccncc1)c1ccccc1 | inactive |
| Cc1c(C(=O)Nc2cccc(Cl)c2)c2ccccn2c1CCc1ccncc1 | inactive |
| COc1cc(C)ccc1OCCCOc1ccccc1Br | inactive |
| COC(=O)c1cc(C#N)c(Oc2ccccc2OC)nc1C | inactive |
| Cc1occc1C(=O)n1cnc2ccccc21 | inactive |
| COc1cccc2[nH]c3c(N4CCC(C)CC4)ncnc3c12 | inactive |
| NC(=O)C1(NC(=O)[C@@H]2CC3(CC(c4cccc(NC(=O)[C@@H]5CCC(=O)N5)c4)=NO3)CN2C(=O)Cc2ccc(Cl)cc2)CC1 (stereo partly drawn) | inactive |
| Cc1ccc(/C(O)=C2\C(=O)C(=O)N(CC(C)O)C2c2cccc(F)c2)cc1 (stereo not drawn) | inactive |

| Compound | outcome |
| --- | --- |
| CCCCOc1ccc(S(=O)(=O)NNC(=O)C2Cc3c(ccc4ccccc34)O2)cc1 (stereo not drawn) | inactive |
| O=C(CN1CCCCC1)Nc1cccc(Br)c1 | inactive |
| Cc1ccc(S(=O)(=O)c2c(C(=O)c3ccccc3)cnc3cc4c(cc23)OCCO4)cc1 | inactive |
| OC(COc1ccc2ccccc2c1Br)Cn1ccnc1 (stereo not drawn) | inactive |
| CC(C)c1ccc(C2NC(=O)NC3=C2CCc2ccccc23)cc1 (stereo not drawn) | inactive |
| O=C(Nc1ccc(Cl)c(Cl)c1)Nc1ccccc1O | inactive |
| N/C(=N/OC(=O)c1ccccc1Cl)c1ncc([N+](=O)[O-])s1 | inactive |
| CCCCOc1ccc(NC(=O)Nc2nnc(C)s2)cc1 | inactive |
| CC(=O)c1ccc(NC(=O)Nc2cccc(Cl)c2)cc1 | inactive |
| Cc1ccc(Oc2ccc3c(c2)C(=O)N(c2ccc(S(=O)(=O)Nc4nccs4)cc2)C3=O)cc1 | inactive |
| CN(C)C(CNC(=O)Nc1cccc(Cl)c1)c1cccnc1 (stereo not drawn) | inactive |
| COc1ccc(N2CCN(C(=O)C3CCCO3)CC2)cc1 (stereo not drawn) | inactive |
| CN1C(=O)CC(P(=O)(c2ccccc2)c2ccccc2)N(C)C1=O (stereo not drawn) | inactive |
| c1ccc(OCCCN2CCCC2)cc1 | inactive |
| O=C(C1CCN(C2CC(=O)N(Cc3ccccc3)C2=O)CC1)N1CCCCCC1 (stereo not drawn) | inactive |
| COc1cccc(NC(=O)Cn2c(=O)n(CCCC(=O)NCc3ccco3)c(=O)c3ccccc32)c1 | inactive |
| Nc1ccc2oc(=O)c3ccccc3c2c1 | inactive |
| Nc1ccc2oc3ccccc3c2c1 | inactive |
| COC(=O)c1sccc1NC(=O)CSc1ccccc1NS(=O)(=O)c1ccc(Cl)cc1 | inactive |
| Cc1ccc(N2C(=O)CC(n3ccnc3)C2=O)cc1C (stereo not drawn) | inactive |
| CCN(CC)CCCn1c(=S)[nH]c2cc(OC)c(OC)cc2c1=O | inactive |
| CC(=O)C1=C(C)Nc2ncnn2C1c1ccccc1OCc1ccccc1 (stereo not drawn) | inactive |
| CCOc1ccc(-n2c(SCc3nc(-c4ccc(C)cc4)no3)nnc2-c2ccncc2)cc1 | inactive |
